# High-throughput results as filed in PubChem.
# Nrf2 block: Nrf2 pathway inhibition; A549 ARE-Fluc reporter, luciferase luminescence, 18-24 h; Potency, µM (highest dose often 46 µM), inactives show top-dose activity change, negative = inhibition, most hits filed as inhibitors; 360,000 tested, 2.1% active; AID 504444; note: % is set by controls: 0 for no effect and ±100 for the full control effect; nearly all actives have a fitted effect of over 60% in size
#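 Two sequential reads on A549 ARE_Fluc cells exposed to compound for 18-24 h: a CellTiter-Fluor fluorescence read for viability, then a luciferase luminescence read for Nrf2/ARE activity.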
# A549 tox-1: kills or reduces viability of A549 cells in Nrf2 counter-screen; AID 504648; Potency, µM (doses to about 46 µM), for the others: at the highest dose activity change, negative = cytotoxicity, most hits filed as inhibitors; 390,000 tested, 0.16% active; A549 ARE-Fluc cells, CellTiter-Fluor viability, 18-24 h; note: % is set by controls: 0 for no effect and ±100 for the full control effect
#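 A549 ARE_Fluc cells in 5% FBS OPTI-MEM were exposed to compounds in concentration-response for 18-24 h at 37 deg C. Viability was read by CellTiter-Fluor fluorescence (Ex 405/Em 525) after 30 min, before the luciferase read.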
# ELG1 repair inh: ELG1-dependent DNA repair inhibition. HEK293T ELG1-luciferase reporter, luminescence, 16 h; DNA damage induced by 5-fluorouridine. Potency, µM (highest dose often 46.1 µM), for inactives: at the top dose activity change, negative = inhibition, hits mostly inhibitors. AID 504467. 330,000 tested, 2.3% active; note: % is set by controls: 0 for no effect and ±100 for the full control effect; nearly all actives have a fitted effect of over 55% in size
#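 Quantitative HTS, concentration-response format. 2,000 cells/well co-treated with 5-fluorouridine and compound, 16 hr in 5% CO2 at 37 °C; ONE-Glo luminescence read after 30 min.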
# Nrf2 activator: Nrf2 pathway activation | AREc32 ARE-luciferase reporter (MCF7-derived line), luminescence, 24 h | 410,000 tested, 0.31% active | Potency, µM (series often up to 46.1 µM), for the others: at the highest dose activation, actives largely listed as activators; note: % of control where 0% means no effect; nearly all actives have a fitted effect of over 65% in size
#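 Quantitative high-throughput format: AREc32 reporter cells, 1000 per well, received compound by pin transfer and were incubated 24 hr at 37 deg C, 5% CO2, before Steady-Glo luminescence detection.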
# FLuc counter 3: counter-screen for Nrf2 inhibitors: firefly luciferase enzyme inhibition | shares compounds with Nrf2 block | purified firefly luciferase, luminescence inhibition | Potency, µM (doses to about 57.5 µM), for the others: at the highest dose activity change, negative = inhibition, most hits filed as inhibitors | 1,400 tested, 4% active | AID 720522; note: % is set by controls: 0 for no effect and ±100 for the full control effect; nearly all actives have a fitted effect of over 65% in size
# Target sequence (P08659 whole entry, looked up): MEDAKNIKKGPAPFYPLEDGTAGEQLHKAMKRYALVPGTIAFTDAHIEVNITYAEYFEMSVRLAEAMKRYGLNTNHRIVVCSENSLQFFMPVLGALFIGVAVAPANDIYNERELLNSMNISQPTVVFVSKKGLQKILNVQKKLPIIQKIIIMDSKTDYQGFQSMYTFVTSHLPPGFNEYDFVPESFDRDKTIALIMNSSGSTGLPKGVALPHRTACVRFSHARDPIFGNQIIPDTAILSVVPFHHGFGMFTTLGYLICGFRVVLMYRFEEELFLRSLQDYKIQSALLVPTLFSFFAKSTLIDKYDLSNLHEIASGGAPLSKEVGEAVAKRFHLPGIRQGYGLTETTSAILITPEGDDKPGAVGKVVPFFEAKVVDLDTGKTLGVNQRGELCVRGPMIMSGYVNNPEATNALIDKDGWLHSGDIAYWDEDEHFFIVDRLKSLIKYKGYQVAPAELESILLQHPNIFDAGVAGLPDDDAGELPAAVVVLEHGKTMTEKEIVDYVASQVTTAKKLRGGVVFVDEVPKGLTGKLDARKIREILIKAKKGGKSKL
# A549 tox-2: counter-screen for Nrf2 inhibitors: cytotoxicity in A549 ARE cells | AID 720523 | A549 ARE-Fluc cells, cytotoxicity counterscreen | Potency, µM (titrated, usually from 46.1 µM), without a hit: top-dose activity change, negative = cytotoxicity, actives largely listed as inhibitors | 1,400 tested, 2% active | shares compounds with Nrf2 block;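 note: cells exposed to compounds for 18 to 24 hours; % is set by controls: 0 for no effect and ±100 for the full control effect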
# ARE-Fluc inh: confirmation of Nrf2 inhibitors in A549 ARE reporter cells; Potency, µM (top dose mostly 46.1 µM), for inactives: at the highest dose activity change, negative = inhibition, usual class: inhibitors; A549 ARE-firefly luciferase reporter, luminescence; shares compounds with Nrf2 block; 1,400 tested, 74% active; note: % is set by controls: 0 for no effect and ±100 for the full control effect; nearly all actives have a fitted effect of over 65% in size
# * hit, by the source's call; ? = inconclusive; . = no result shown. A selection: hits, their analogues and other compounds. The true share with any hit is near 3.7%. Calls come from the whole dose curve; as a rule, active = well fitted curve in the direction sought with a large enough effect; inconclusive = small, poorly fitted or top-dose-only effect, or another doubt; inactive = no such curve, though single readings can be large; an effect the other way counts as inactive or inconclusive. Potency is the fitted concentration of half-maximal effect.
SMILES,Nrf2 block,A549 tox-1,ELG1 repair inh,Nrf2 activator,FLuc counter 3,A549 tox-2,ARE-Fluc inh
Cc1cc(C)c(NC(=O)C2CC3CCC2C3)c(C)c1 (configuration not stated),-3.7%,-2.4%,?,1.7%,.,.,.
C[C@H]1O[C@@H](OC2CC[C@]3(C=O)[C@H]4CC[C@]5(C)[C@@H](C6=CC(=O)OC6)CC[C@]5(O)[C@@H]4CC[C@]3(O)C2)CC2OC(C)(C)OC21 (some centres not stated),0.164µM*,?,?,-3.5%,-0.8%,?,0.0651µM*
Cc1ccc(-n2c(=O)[nH]c3ccccc3c2=O)cc1[N+](=O)[O-],.,.,.,2.4%,.,.,.
C=CCNc1nnc(Sc2ncccc2[N+](=O)[O-])s1,-25.7%,-6.0%,?,?,.,.,.
COc1ccc(NC(=O)Cn2c3ccccc3c3nc4n(c(=O)c32)CCS4)cc1,?,-8.0%,?,2.6%,.,.,.
CC(=O)c1cccc(NC(=O)c2cc3c(s2)-c2c(C)cccc2OC3)c1,7.31µM*,-17.2%,.,2.5%,-14.0%,-21.7%,6.51µM*
CCOc1ccccc1NC(=O)c1cccn(Cc2ccccc2C)c1=O,.,-0.3%,.,6.6%,.,.,.
CC(=O)c1ccc(N2CCN(S(=O)(=O)c3cc(-c4onc(C)c4C)ccc3C)CC2)cc1,9.2µM*,-0.7%,.,0.6%,2.1%,0.7%,6.51µM*
COc1ccc(-c2noc(=O)n2Cc2cc(C)ccc2C)cc1,5.1%,11.9%,?,1.3%,.,.,.
Cc1oc2cc3oc(=O)c(CCC(=O)N4CCCCC4)c(C)c3cc2c1C,?,7.5%,.,10.6%,.,.,.
COc1ccccc1-c1nn2c(=O)cc(CN3CCN(C(=O)COc4ccccc4Cl)CC3)nc2s1,.,-17.7%,.,9.2%,.,.,.
CCCCCn1c(=O)c(C(=O)Nc2ccccn2)c(O)c2ccccc21,?,-6.0%,-1.3%,3.8%,.,.,.
CC(C)N1CC=C(c2c[nH]c3ccccc23)CC1,1.64µM*,?,?,3.0%,-1.3%,-10.3%,.
CCCCCCn1c(=O)c(C(=O)Nc2cnccn2)c(O)c2ccccc21,4.11µM*,?,?,0.0%,-0.9%,?,5.17µM*
Cc1ccc(C(=O)Oc2cc(N)n(S(=O)(=O)c3ccc(F)cc3)n2)cc1,1.84µM*,8.4%,-8.8%,-2.0%,-16.6%,-7.2%,1.64µM*
CC1=CC(O)C(O)C2(C)C1CC1OC(=O)CC3C(C)C(O)C(=O)C2C13CO (configuration not stated),2.06µM*,?,.,-1.9%,3.4%,-28.9%,.
Nc1nc(F)nc2c1ncn2[C@@H]1O[C@H](CO)[C@@H](O)[C@@H]1O,5.8µM*,-4.8%,-0.5%,-1.1%,-1.8%,-20.8%,16.4µM*
CC12CCC3C(CCC4(O)CC(O)CCC34C=NO)C1(O)CCC2C1=COC(=O)C1 (configuration not stated),0.058µM*,?,.,-2.6%,1.2%,?,0.103µM*
CCCOc1ccc(C2SCC(=O)Nc3c2c(C)nn3-c2cccc(C)c2)cc1OC (configuration not stated),-28.9%,3.9%,.,3.4%,.,.,.
C=CCn1c(O)c(C(C)=NCc2cc(OC)cc(OC)c2)c(=O)[nH]c1=O,7.31µM*,0.0%,?,0.2%,2.0%,-14.1%,14.6µM*
CSc1nn(-c2ccc(C(=O)OCC(=O)NC(=O)NC(C)C)cc2)c(=S)s1,-13.2%,1.1%,?,1.4%,.,.,.
Clc1cccc(N2Cc3cc(-c4ccccc4)ccc3-n3nncc3C2)c1,.,.,.,-0.6%,.,.,.
C[C@]12CC[C@H]3[C@@H](CC[C@]4(O)C[C@@H](O)CC[C@]34C=O)[C@@]1(O)CC[C@@H]2C1=CC(=O)OC1,0.259µM*,?,?,-2.8%,1.3%,-55.2%,0.411µM*
O=c1[nH]c(O)c(N=Nc2ccc(Cl)c(S(=O)(=O)Nc3ccccc3Cl)c2)c(=O)[nH]1,?,-8.2%,4.1%,?,.,.,.
COc1ccc(CNC(=O)CSCc2cnn(-c3ccccc3)c2-n2cccc2)cc1OC,9.2µM*,-9.3%,.,-0.2%,1.6%,-21.7%,8.2µM*
SMILES,Nrf2 block,A549 tox-1,ELG1 repair inh,Nrf2 activator,FLuc counter 3,A549 tox-2,ARE-Fluc inh
C[C@H]1CCCC=CC2C[C@H](O)C[C@@H]2[C@H](O)C=CC(=O)O1 (some centres not stated),.,.,.,.,1.4%,?,0.231µM*
CCOc1ccc(CN(CCc2ccc3c(c2)OCO3)Cc2ccc(OC)c(Br)c2)cc1,13.1%,15.6%,.,-0.8%,.,.,.
CC1=CC(O)C(O)C2(C)C1CC1OC(=O)C(O)C3C(C)C(O)C4(O)OCC13C42 (configuration not stated),2.91µM*,-19.9%,.,-0.5%,-2.0%,-24.2%,5.17µM*
CC1Cc2cc(S(=O)(=O)N(Cc3ccccc3)C(C)C)ccc2N1C(=O)C1CCC1 (configuration not stated),?,1.1%,.,8.5%,.,.,.
C=C(C)[C@@]12OC3(c4ccccc4)O[C@@H]1C1[C@@H]4O[C@]4(CO)[C@@H](O)[C@]4(O)C(=O)C(C)=C[C@H]4[C@@]1(O3)[C@H](C)[C@H]2OC(=O)/C=C/C=C/c1ccccc1 (some centres not stated),0.0052µM*,-25.7%,.,-2.4%,-1.5%,?,0.0184µM*
COC(=O)[C@]12OC[C@]34C([C@@H](O)[C@@H]1O)[C@]1(C)CC(=O)C(O)=C(C)[C@@H]1C[C@H]3OC(=O)[C@H](O)[C@@H]24 (some centres not stated),1.3µM*,?,?,-2.8%,-0.6%,?,1.46µM*
Cc1ccc(-c2cc(-c3ccc(C)cc3)[n+](C)o2)cc1,5.17µM*,?,?,0.3%,-19.6%,-17.5%,3.66µM*
CCc1ccccc1NC(=O)c1cccn(Cc2ccccc2F)c1=O,.,-1.5%,.,0.2%,.,.,.
COc1ccccc1N=c1scc(-c2ccc(S(=O)(=O)N3CCCC3)cc2)n1C,3.66µM*,-17.3%,.,-0.8%,1.0%,-25.7%,6.51µM*
CC(C)OC(=O)c1cc(C(=O)c2cc(Cl)ccc2O)coc1=N,?,-0.6%,2.3%,3.7%,.,.,.
CC12CCC3C(CCC4(O)CC(O)CCC34C=O)C1(O)CCC2C1=CC(=O)OC1 (configuration not stated),0.461µM*,?,.,-2.5%,2.2%,?,0.411µM*
C=CCn1c(O)c(C(C)=NCc2cccnc2)c(=O)[nH]c1=O,-26.2%,6.4%,?,2.4%,.,.,.
